Assay results taken from the supplement of paper PMC10121225.
Counter-ions that a name gives are not always drawn.

tested on: hN + hpA co-culture (H1 iNGN2 human neurons + human primary astrocytes); assay: presynaptic density (SYNAPSIN1 puncta per MAP2 neurite area), Z-score vs DMSO controls; higher = more presynaptic puncta (synapse-promoting); conditions: 3 µM; 72 h
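Note: immunostained co-cultures imaged by high-content microscopy, Z-score per plate against mean and SD of 0.1% DMSO wells, compounds added on differentiation day 18, analysed day 21.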

SMILES	presynaptic density (Z-score)
CCc1cncnc1N1CCN(Cc2nc3ccc(C(F)(F)F)cc3[nH]2)CC1	-0.739
COc1ccc(C2CNC(=O)C2)cc1OC1CCCC1 (centres undefined) [Rolipram]	-0.353
CC(C)(C#N)c1cc(Cn2cncn2)cc(C(C)(C)C#N)c1	-0.628
Cc1cc(OCCCS(C)(=O)=O)cc(C)c1-c1cccc(COc2ccc3c(c2)OC[C@H]3CC(=O)O)c1	-0.294
COc1cc(OC)c(/C=C/S(=O)(=O)Cc2ccc(OC)c(NCC(=O)O)c2)c(OC)c1	-3.31
Cc1cnc(-c2cc(N3CCN(C(=O)CCS(C)(=O)=O)CC3)ncc2Cl)c(C)c1	-1.22
Cc1c(C(=O)NN2CCCCC2)nn(-c2ccc(Cl)cc2Cl)c1-c1ccc(Cl)cc1 [Rimonabant]	-0.594
CC1=C(C(=O)Nc2cc3cn[nH]c3cc2F)C(c2ccc(C(F)(F)F)cc2)CC(=O)N1 (centres undefined)	1.88
O=C(Nc1ccc(S(=O)(=O)Nc2ccccc2Cl)c(Cl)c1)c1ccccn1	-0.71
CCCC(=O)Nc1cccc(NC(=O)c2ccccc2Br)c1	-0.374
Cc1[nH]c2ccccc2c1C1=C(NCCc2ccc(F)cc2)C(=O)N(C)C1=O	-0.562
O=C(Nc1ccccc1Br)N[C@@H]1CCN(c2ccc(C(F)(F)F)cn2)C1	-1.47
CCCCc1nc(Cl)c(CO)n1Cc1ccc(-c2ccccc2-c2nnn[nH]2)cc1 [Losartan Potassium (DuP 753)]	0.806
CCN(CC)CCNC(=O)c1cc(Cl)c(N)cc1OC [MetoclopraMide HCl]	0.023
CC(C)NCC(O)COc1cccc2ccccc12 (centres undefined) [Propranolol HCl]	0.278
Cc1ccc(-c2cc(C(F)(F)F)nn2-c2ccc(S(N)(=O)=O)cc2)cc1	-0.625
CC(=O)Nc1nc2c(Oc3cc(-c4ccc(C(F)(F)F)cc4)ncn3)cccc2s1	0.208
Cc1cn(-c2cc(NC(=O)c3ccc(C)c(Nc4nccc(-c5cccnc5)n4)c3)cc(C(F)(F)F)c2)cn1 [Nilotinib (AMN 107 or Tasigna)]	-1.02
Cn1c(N2CCCCS2(=O)=O)nc(C(=O)NCc2ccc(F)cc2)c(O)c1=O	-1.68
CCCCCCCCCCCC1=C(O)C(=O)C=C(O)C1=O	-0.826

SMILES	presynaptic density (Z-score)
CCOC(=O)[C@H](CCc1ccccc1)N[C@@H](C)C(=O)N1C(=O)N(C)C[C@H]1C(=O)O [Imidapril HCl]	-0.0695
FC(F)(F)c1ccc(/C=C/c2nc(COc3ccc(CCCCn4ccnn4)cc3)co2)cc1 [Mubritinib (TAK 165)]	-3.36
C#CCN[C@@H]1CCc2ccccc21 [Rasagiline Mesylate]	0.0894
COc1cc(CCc2cc(NC(=O)c3ccc(N4CC(C)NC(C)C4)cc3)n[nH]2)cc(OC)c1 (centres undefined)	-0.132
COc1cccc(C=NCCN=Cc2cccc(OC)c2[O-])c1[O-].[Cl-].[Mn+3]	-0.63
COc1cc(Br)c(Nc2nc(-c3c(C)nc4ncccn34)cs2)c(Br)c1	-2
O=C(Nc1ccccc1-c1cn2c(CN3CCNCC3)csc2n1)c1cnc2ccccc2n1	-1.26
CNC(=C[N+](=O)[O-])NCCSCc1ccc(CN(C)C)o1 [Ranitidine]	-0.33
Oc1ncnc2[nH]ncc12 [Allopurinol]	-0.774
CC(C)CC(=O)Nc1n[nH]c2c1CN(C(=O)C1CCN(C)CC1)C2(C)C	-2.75
C[C@@H]1CCN(C(=O)CC#N)C[C@@H]1N(C)c1ncnc2[nH]ccc12	-0.892
COc1cc2/c(=N/c3ccc(Br)cc3F)nc[nH]c2cc1OCC1CCN(C)CC1 [Vandetanib (ZD 6474)]	0.993
CCNC(=O)c1noc(-c2cc(C(C)C)c(O)cc2O)c1-c1ccc(CN2CCOCC2)cc1	3.55
CC(C)(C)c1cnc(CSc2cnc(NC(=O)C3CCNCC3)s2)o1	-3.77
COC(=O)CCSCc1ccc(-c2onc(C)c2NC(=O)OC(C)c2ccccc2Cl)cc1 (centres undefined)	-0.843
COc1cc(F)c(C(C)C)cc1-c1ccc(C(F)(F)F)cc1CN1C(=O)O[C@H](c2cc(C(F)(F)F)cc(C(F)(F)F)c2)[C@@H]1C [Anacetrapib (MK-0859)]	-0.588
O=C(Nc1cc(C(F)(F)F)cc(C(F)(F)F)c1)c1cc(Cl)ccc1O	-3.05
COc1cc(OC2CCN(C)CC2)ccc1Nc1ncc2c(n1)n(C1CCCC1)c(=O)n2C	-0.583
CCc1c2c(nc3ccc(O)cc13)-c1cc3c(c(=O)n1C2)COC(=O)[C@]3(O)CC	0.761
